Most compounds without a hit are left out; they make up all but 0.9% or so of the library.
PPARg SRC-2 ag: promotes SRC-2 coactivator recruitment by human PPARgamma; PPARgamma LBD-SRC-2 recruitment, biochemical; activation, % at 8 µM; 0.34% of 200,000 active; in the data active = activation above about 22%
Target sequence (P37231 whole entry, looked up, the tested form may be a part): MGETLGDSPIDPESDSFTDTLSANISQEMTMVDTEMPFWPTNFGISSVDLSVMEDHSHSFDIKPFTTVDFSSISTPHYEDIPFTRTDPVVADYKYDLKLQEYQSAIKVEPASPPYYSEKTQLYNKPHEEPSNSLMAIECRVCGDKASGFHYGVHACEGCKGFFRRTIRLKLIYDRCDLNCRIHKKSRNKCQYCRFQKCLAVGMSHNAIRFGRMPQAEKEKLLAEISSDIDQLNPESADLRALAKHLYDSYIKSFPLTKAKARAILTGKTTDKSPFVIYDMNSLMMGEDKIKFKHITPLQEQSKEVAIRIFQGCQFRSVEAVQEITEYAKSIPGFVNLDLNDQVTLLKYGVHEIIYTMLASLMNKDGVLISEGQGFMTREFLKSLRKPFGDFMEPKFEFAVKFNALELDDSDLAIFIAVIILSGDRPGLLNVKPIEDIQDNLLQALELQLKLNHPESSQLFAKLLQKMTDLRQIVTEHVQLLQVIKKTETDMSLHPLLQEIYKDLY
SRC2 TRFRET art: TR-FRET artefact, counter-screen to PPARgamma/SRC-2 agonist assay; TR-FRET ratio at 8 µM; AID 1049; 0.4% of 200,000 active; stronger effect = higher value
PPARg SRC-3 ag: PPARgamma-driven SRC-3 recruitment agonism; 0.26% of 200,000 active; activation, % at 8 µM; biochemical PPARgamma/SRC-3 coactivator recruitment assay; in the data active = activation above about 23%
PPARg SRC1 recr: PPARgamma-driven SRC-1 recruitment agonism; AID 631; activation, % at 8 µM; 0.41% of 200,000 active; PPARgamma-SRC-1 coactivator recruitment biochemical assay; in the data active = activation above about 19%
SRC3 TRFRET art: TR-FRET artefact, counter-screen to PPARgamma/SRC-3 agonist assay. PPARgamma/SRC-3 format; stronger effect = higher value. TR-FRET ratio at 8 µM. 0.39% of 99,000 active
SRC1 TRFRET art: counter-screen for PPARgamma SRC-1 recruitment agonists: TR-FRET artefact | TR-FRET detection artefact counter-screen, emission ratio; stronger effect = higher value | TR-FRET ratio at 8 µM | 0.34% of 99,000 active | AID 1051; in the data active = TR-FRET ratio above about 2300
Hits are given with their value; n = inactive; x = no result given. Rule as the data show it, unless noted: active = TR-FRET ratio above about 2000; inactive = the rest.

SMILES	PPARg SRC-2 ag	SRC2 TRFRET art	PPARg SRC-3 ag	PPARg SRC1 recr	SRC3 TRFRET art	SRC1 TRFRET art
O=C(CSc1nnnn1-c1ccccc1)Nc1nsc(-c2ccc(Cl)cc2)n1	n	n	n	n	2179	n
CCOc1ccc(NC(=O)CSc2nnc(COc3c(C)cccc3C)o2)cc1	n	n	n	n	x	x
CCOc1ccc(-n2c(O)c(/C=N/NC(=O)C3COc4ccccc4O3)c3ccccc3c2=O)cc1 (stereo not drawn)	n	n	n	n	n	n
O=C(Nc1nc(-c2ccccc2)nc2ccccc12)c1ccc(F)cc1	n	n	34	n	2774	n
Cc1cc2nc(-c3ccc(SCC(=O)Nc4ccc5c(c4)OCCO5)nc3)[nH]c2cc1C	n	2267	n	n	x	x
CCc1nc2ccc(C(=O)Nc3nnc(C)s3)cc2nc1CC	n	n	n	478	n	6131
O=C(Nc1cccc(F)c1)c1ccc2c(c1)OCO2	n	n	n	n	x	x
Cc1ccccc1N=Cc1cc2c(cc1O)OC(N)=C(C#N)C2c1ccccc1 (stereo not drawn)	n	n	n	n	n	2419
Cc1c(C(=O)Nc2ccc(-n3cnnn3)cc2)oc2ccccc12	n	1999	n	n	x	x
CCOC(=O)C1CCN(CCC(=O)Nc2ccc(C)c(C)c2)CC1	n	n	n	22	n	n
COc1ccc(-c2cc(-c3ccccc3)nc(SCC(=O)Nc3ncc(C)s3)c2C#N)cc1	n	n	n	n	n	n
O=C(c1cc(-c2cccs2)nc2ccccc12)N1CCN(S(=O)(=O)c2cccc(F)c2)CC1	n	2309	n	n	x	x
Cc1cc2ccccc2n1CCNC(=O)c1ccc(S(=O)(=O)N2CCOCC2)cc1	n	n	n	n	2905	2656
Cc1n[nH]c(C)c1CCc1nc2c3ccccc3nc(SCC(N)=O)n2n1	n	n	n	n	x	x
CCOc1ccc2[nH]c(=O)c(CN(CCCN3CCOCC3)Cc3nnnn3Cc3ccc(OC)cc3)cc2c1	n	n	n	n	n	n
COc1ccc(-c2cc(-c3cccs3)c(C#N)c(SCC(=O)NCc3ccccc3OC)n2)cc1	n	n	n	27.3	x	x
Cc1ccc2oc(=O)cc(CN3CCC(C)CC3)c2c1	23	n	n	n	x	x
CCOc1ccc(-c2nn(-c3ccccc3)cc2/C=C2\SC(N)=NC2=O)cc1C	n	n	29	n	x	x
O=C(COC(=O)c1ccc2c(=O)n3c(nc2c1)CCC3)Nc1ccc(OC(F)F)cc1	n	n	n	n	n	n
COc1ccc(CS(=O)(=O)c2nc(C)cc(C)c2S(C)(=O)=O)cc1	n	n	n	n	n	n
Cc1nc(N2CCN(S(=O)(=O)c3ccccc3C#N)CC2)c2c(-c3cccs3)csc2n1	n	n	n	n	2725	n
CCCOc1cc(N(CC)CC)ccc1/C=C(/C#N)c1nc2ccc(C)cc2[nH]1	37	2008	n	n	x	x
Cc1ccc(N2C(=O)C3CCC(c4ccccc4)CC3C2=O)cc1 (stereo not drawn)	n	n	n	37	n	2647
Cc1ccc(NC(=O)CSc2nnc(-c3ccccc3Br)o2)cc1C	n	n	n	n	x	x
CCOC(=O)N1CCC(N2C(=O)c3ccccc3C2Nc2ccc(S(=O)(=O)N(CC)CC)cc2)CC1 (stereo not drawn)	n	n	n	n	n	n
SMILES	PPARg SRC-2 ag	SRC2 TRFRET art	PPARg SRC-3 ag	PPARg SRC1 recr	SRC3 TRFRET art	SRC1 TRFRET art
O=C(CSc1cn(Cc2ccccc2)c2ccccc12)NCc1ccc(F)cc1	n	n	n	n	n	n
CCN(CC)S(=O)(=O)c1cccc(-c2n[nH]c(=S)n2C)c1	n	n	n	n	n	n
CCSc1nnc(NS(=O)(=O)c2ccc(OC)cc2)s1	n	n	n	n	n	n
Cc1cccc(N2CCN(C(=O)c3cc(C)oc3C)CC2C)c1 (stereo not drawn)	n	n	n	n	n	2332
CC(C)(C)NS(=O)(=O)c1ccc(NC(=O)C2CCCCC2)cc1	n	n	n	n	n	n
COc1ccc(-n2nc(C(=O)NCC(=O)Nc3ccccn3)c3ccccc3c2=O)cc1Cl	n	n	n	23	x	x
N#Cc1c(N)nc(SCC(=O)C23CC4CC(CC(C4)C2)C3)c(C#N)c1-c1ccc(Cl)cc1	n	n	n	98.8	x	x
Cc1cs/c(=N/C(=S)Nc2ccccc2)n1C	n	n	n	n	n	n
COc1ccc2nc(C)cc(SCC(=O)Nc3c(C)cc(C)cc3C)c2c1	n	n	n	32.2	x	x
Cc1cccc(N(CC(=O)N2CCN(c3ccc(F)cc3)CC2)S(C)(=O)=O)c1C	n	n	n	29	n	2469
O=C(COC(=O)c1ccccc1O)Nc1ncc(Cl)cc1Cl	n	n	n	n	n	n

High-throughput results from PubChem BioAssay.
